Data published in PubChem BioAssay AID2078 (The Scripps Research Institute Molecular Screening Center, 2009).
Calls of active or inactive are those of the source. The rule behind the calls is not given here.

Test: STAT3 inhibitors, late-stage profile, late-stage follow-up, cell-based, STAT1 panel, qPCR, cytotoxicity (AID 2078)
Conditions: STAT3/STAT1 inhibition panel, cell reporter assay, Quantitative PCR; qPCR mRNA fold change, at 10 µM, stronger effect = lower value

## c1ccc(CC2CCN(c3ncnc4sccc34)CC2)cc1
  fold change: 0.68
  outcome: active; probe
